Compound activity from PubChem BioAssay.
RXFP1 antagonist: antagonists of human relaxin receptor RXFP1; Q9HBX9; HEK293-RXFP1, relaxin-stimulated cAMP HTRF, 30 min; active compounds read low; activity change, negative = inhibition, % at 57.5 µM; 350,000 compounds, 0.59% hits; AID 1259400;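 active = activity change of -60% or lower, but not beyond a set lower limit; inconclusive = change between -60% and -40%, or beyond the set limit; inactive = change above -40%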; also: % is scaled to controls: 0 for no effect and ±100 for the full control effect
Target sequence (Q9HBX9 whole entry, looked up): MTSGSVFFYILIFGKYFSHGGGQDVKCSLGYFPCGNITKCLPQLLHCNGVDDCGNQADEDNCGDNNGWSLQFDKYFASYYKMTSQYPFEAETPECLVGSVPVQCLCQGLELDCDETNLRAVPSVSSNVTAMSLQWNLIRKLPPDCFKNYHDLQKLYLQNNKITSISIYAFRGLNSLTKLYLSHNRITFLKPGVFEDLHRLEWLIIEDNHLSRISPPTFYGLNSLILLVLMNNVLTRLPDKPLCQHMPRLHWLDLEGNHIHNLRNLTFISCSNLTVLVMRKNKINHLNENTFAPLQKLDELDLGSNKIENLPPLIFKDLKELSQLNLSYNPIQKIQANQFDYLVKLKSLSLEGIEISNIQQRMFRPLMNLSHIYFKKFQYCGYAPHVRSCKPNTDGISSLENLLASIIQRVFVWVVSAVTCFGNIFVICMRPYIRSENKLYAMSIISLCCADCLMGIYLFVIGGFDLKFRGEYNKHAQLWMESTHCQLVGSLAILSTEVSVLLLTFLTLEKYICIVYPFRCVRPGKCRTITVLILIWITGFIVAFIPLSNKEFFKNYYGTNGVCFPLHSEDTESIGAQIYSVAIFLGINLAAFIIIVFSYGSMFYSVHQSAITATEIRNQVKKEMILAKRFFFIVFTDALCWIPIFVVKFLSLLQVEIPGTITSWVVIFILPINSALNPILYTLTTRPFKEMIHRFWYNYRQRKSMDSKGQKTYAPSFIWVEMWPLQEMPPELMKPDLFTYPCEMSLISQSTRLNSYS
RXFP1 agonist: RXFP1 (human) receptor agonism; Q9HBX9; HEK293T-RXFP1 cAMP TR-FRET, 30 min; response scale: percent of porcine relaxin response, buffer zero; Potency, µM (series often up to 57.5 µM), without a hit: at the top dose activation, usual class: activators; 370,000 compounds, 0.3% hits; active = well fitted activation curve with a large enough effect; inconclusive = small, poorly fitted or top-dose-only effect; also: potency is read from the fitted curve at half-maximal effect; % is scaled to controls: 0 for no effect and ±100 for the full control effect; nearly all actives have a fitted effect of over 60% in size
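cAMP rise read by TR-FRET after 30 min, 37C compound exposure (up to 58 uM) in RXFP1-transfected HEK293 cells with Ro 20174 present. EC50 from Hill-equation fits, with 29 nM porcine relaxin as 100% and buffer as basal.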
pAkt inh: inhibitors of Akt phosphorylation; Neuro2A IGF-stimulated pAkt S473 HTRF, 20 min; active compounds read low; activity change, % for hits at 50 µM; 360,000 compounds, 0.32% hits; AID 651550; in the data active = activity change below about -80%; inconclusive = mostly about -51% to -80%; also: % is scaled to controls: 0 for no effect and ±100 for the full control effect
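Single-point screen (50 µM final compound) in Neuro2A cells stimulated 20 min with 6 nM IGF at 37 deg C. After lysis, Ser473-phosphorylated Akt read by HTRF (ex 330 nm, em 615/665 nm) as the 665/615 ratio.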
gsp agonist: activates gsp, the McCune-Albright syndrome mutation; gsp mutant cells, cAMP HTRF, 30 min; Potency, µM (series often up to 76.9 µM), without a hit: top-dose activation (cAMP increase), most hits filed as activators; 340,000 compounds, 0.13% hits; AID 624287; active = well fitted activation curve with a large enough effect; inconclusive = small, poorly fitted or top-dose-only effect, or another doubt; inactive = no such curve, though single readings can be large or run the other way; cell line not stated here;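 also: phosphodiesterase inhibitor Ro 20-1724 added with compounds to block cAMP breakdown; potency is read from the fitted curve at half-maximal effect; nearly all actives have a fitted effect of over 60% in size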
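Cells stably selected in G418 were plated at 2000/well, grown 16-24 hr, then given compounds in DMSO with the PDE inhibitor […] (300 uM solution added) for 30 min at 37C; cAMP was read by HTRF.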
gsp antagonist: antagonists of gsp mutant (McCune-Albright syndrome); gsp-mutant cells, cAMP HTRF, 30 min; Potency, µM (doses to about 76.9 µM), inactives show at the highest dose activity change, negative = inhibition, actives largely listed as inhibitors; 340,000 compounds, 0.4% hits; calls by dose curve; cell line not stated here;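 also: intracellular cAMP measured with PDE inhibitor Ro 20-1724 present during compound exposure; potency is read from the fitted curve at half-maximal effect; % is scaled to controls: 0 for no effect and ±100 for the full control effect; nearly all actives have a fitted effect of over 65% in size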
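Cells in G418 medium, seeded 16-24 h, 37C; buffer exchange to DPBS + 1 mM CaCl2, 0.5 mM MgCl2, 0.05% BSA; cpds in DMSO + […] (300 uM stock), 30 min 37C; HTRF cAMP detection.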
* = called active by the depositor; i = inactive; ? = inconclusive; nt = no result given; ! = not confirmed by another sample; [ ] = remark or other dose. A selection: hits, their analogues and other compounds. The true share with any hit is near 1.3%.

SMILES	RXFP1 antagonist	RXFP1 agonist	pAkt inh	gsp agonist	gsp antagonist
Cc1ccc(NC(=O)C2CCCN(c3nnc(C)c4c(C)n(-c5ccccc5)nc34)C2)c(Cl)c1 (stereo not given)	-20	4%	nt	nt	nt
O=C(c1cccs1)N1CCCc2cc(NS(=O)(=O)c3ccc(Br)cc3)ccc21	-9	4%	nt	nt	nt
COc1ccc(C(=O)COc2ccccc2N2C(=O)C3C4C=CC(C4)C3C2=O)cc1 (stereo not given)	-6	1%	-139%*	-25%	1%
C=CCNC(=O)/C(C#N)=C/c1cc(Br)ccc1OC	-68*	2%	i	3%	-4%
O=C(c1cc(COc2cccc3cnccc23)on1)N1CCC(c2ccccc2Cl)C1 (stereo not given)	1	3%	i	-9%	28µM*
Cc1cccc(OCC(O)Cn2c(=N)n(CCN3CCCCC3)c3ccccc32)c1 (stereo not given)	-63*!	2%	i	-5%	18%
CCCCCCCCCCCCCCC[C@H](O)[C@@H](N)CO	6	nt	nt	nt	nt
CCOC(=O)C(=O)Nc1ccc(S(=O)(=O)N2CCOCC2)cc1OC	2	1%	nt	-46%	-5%
CC12CCC(=O)N1C(C(=O)N1CCN(S(=O)(=O)c3ccc(Br)cc3Cl)CC1)CS2 (stereo not given)	-66*	5%	i	-18%[15.4 µM]	-1%
CCCCOC(=O)c1ccc(Nc2nc3ccccc3c3nnc(C)n23)cc1	-13	-2%	nt	nt	nt
O=C(CSc1nnc(CNc2ccc(Cl)cc2)n1Cc1ccccc1)NCc1ccco1	-8	0%	-109%*	0%	?
CC12CCC(=O)N1C(C(=O)N1CCN(S(=O)(=O)c3ccccc3F)CC1)CS2 (stereo not given)	15	0%	i	-6%[15.4 µM]	8%
N/C(=N\OC(=O)COc1ccc2ccccc2c1Br)c1ccccn1	5	16µM*	i	?	11%
Cc1cccc(CS(=O)(=O)c2ncc(Cl)c(C(=O)Nc3c(C)cccc3C)n2)c1	-96*	1%	i	7%	-14%
CC[N+](CC)(CC)CCOC(=O)C(C1CCCC1)C1CCCC1	-11	nt	nt	nt	nt
CCOc1ccc(/C=N/NC(=O)c2cc3ccccc3cc2OC)cc1	0	5%	i	-12%	28µM*
COCCNC(=O)CCn1c(=O)oc2ccccc21	6	0%	-109%*	1%	1%
O=C(c1ccc2snnc2c1)N1CCSCC1	-1	0%	-108%*	3%	8%
CC(=O)Nc1ccc(NC(=O)C2CCC(N3C(=O)C4C5C=CC(C6CC56)C4C3=O)CC2)cc1 (stereo not given)	2	0%	nt	24%	8%
Cc1ccc(CSc2nc3cccnc3n2Cc2ccc(C(=O)NC3CCCCC3)cc2)cc1	-4	20µM*	nt	nt	nt
CC(C)c1nc(N2CCOCC2)c(C#N)c2c1CCC2	-18	-1%	i	0%	35µM*
Cc1cc(C)n(-c2nc(C)c(C)c(=O)n2CC(=O)Nc2cccc([N+](=O)[O-])c2)n1	-5	4%	nt	nt	nt
Cc1cccc(N(CC(N)=O)C2SC(=O)NC2=O)c1 (stereo not given)	-17	3%	-106%*	-4%	2%
CCOc1ccccc1NC(=O)COC(=O)C(CC)c1ccccc1 (stereo not given)	-11	1%	i	25%	10µM*
Cc1cc(SCC(=O)NC2CC2)nc2ccccc12	13	nt	i	22%[15.4 µM]	15%
SMILES	RXFP1 antagonist	RXFP1 agonist	pAkt inh	gsp agonist	gsp antagonist
CCOC(=O)c1sc2nc(NC(=O)C3CC3)sc2c1C	1	-1%	i	16%	5%
Cc1cc(=O)[nH]c(SCC(=O)c2c(N)n(C)c(=O)n(C)c2=O)n1	13	?	i	25µM*	36%
Cc1cccc(NC(=O)/C(C#N)=C\c2cc(C)n(-c3ccc(C(=O)O)cc3)c2C)c1	-35	-1%	i	5%	25µM*
CC(C)(CNC(=S)NCCc1ccccc1)CNC(=S)NCCc1ccccc1	-3	1%	i	-3%	35µM*
COc1ccccc1NC(=O)COc1ccc(-c2nn(C)c(=O)c3ccccc23)cc1	-1	0%	i	23%[15.4 µM]	28µM*
CC(=O)Nc1cccc(-c2nnc(SCC(=O)c3cc([N+](=O)[O-])ccc3Cl)o2)c1	nt	0%	nt	nt	nt
CC(C)(C)[C@H](NC(=O)c1ccc(N)c(Cl)c1)C(=O)N1CCC[C@H]1C(=O)N[C@H](C#N)Cc1nn[nH]n1	nt	0%	nt	nt	nt
O=C(Cn1c(=O)nc(-c2ccccc2)c2cc(Cl)ccc21)N1CCN(c2ccc(F)cc2)CC1	2	2%	nt	nt	nt
CCCn1c(SCC(=O)N2CCc3ccccc3C2)nc2c1c(=O)n(C)c(=O)n2C	4	?	i	32µM*	11%
Cc1ccc(NC(=O)c2c(C)oc3ccc(O)c(CN4CCCCCC4)c23)cc1	-10	1%	nt	nt	nt
COc1ccccc1-c1nnc(C2CCN(S(=O)(=O)c3ccccc3)CC2)o1	-13	2%	nt	nt	nt
COc1ccc(CCNCc2c(C(=O)O)c(C)n(Cc3c(F)cccc3Cl)c2C)cc1OC	-9	0%	nt	nt	nt
CCC(=O)C1=C(c2cccc([N+](=O)[O-])c2)N(C(=O)CC)n2c(nnc2C2CCCCC2)S1	-8	2%	nt	nt	nt
CC(C)CCN1CN(S(=O)(=O)c2cccs2)c2nc3ccccc3nc21	3	-1%	-107%*	10%	-1%
NC(=O)c1ccsc1NC(=O)COC(=O)/C=C/c1ccccc1	-69*	0%	i	23%[15.4 µM]	?
Cc1sc2ncnc(N3CCC(C(=O)N(C)CC(=O)Nc4ccccc4Cl)CC3)c2c1C	4	2%	i	-18%	?
C[C@@H]1[C@@H](Sc2ccccc2)CC(=O)O[C@@H]1c1ccc(-c2ccccc2)cc1	nt	nt	i	23%	-18%
CCOC(=O)C1=C(C)NC(C)=C(C(=O)OCC)C1C(=O)OCC(=O)N1c2ccccc2CC1C (stereo not given)	-9	0%	i	-18%	11µM*!
CCOC(=O)c1sc2nc(C)[nH]c(=S)c2c1C	34	28µM*	i	13µM*	3%
N#C/C(=C(/O)COC(=O)CCCNC(=O)c1ccc(Cl)cc1)c1nc2ccccc2[nH]1	1	1%	-102%*	13%	-6%
COc1ccccc1C1(O)CCN(CC(=O)Nc2nc(-c3ccccc3)cs2)CC1	-76*	-1%	i	-6%[15.4 µM]	-21%
COc1ccc(C(C)=O)cc1CN1C(=O)NC2(CCCCCCC2)C1=O	-14	0%	i	2%[15.4 µM]	-1%
CCOc1ccccc1NC(=O)C1CCN(S(=O)(=O)c2c(C)noc2/C=C/c2ccc(C)cc2)CC1	nt	3%	nt	nt	nt
CC(C(=O)NCC1CCCCC1)N(C)Cc1ccc(Cl)cc1 (stereo not given)	-78*	5%	i	-2%	3%
Fc1cccc(CNc2ncnc3ccc(-c4ccccc4Cl)cc23)c1	nt	0%	nt	nt	nt
COCCCNC(=O)Cc1coc2ccc3ccccc3c12	-10	0%	i	9%[15.4 µM]	-11%
